From the supplement of paper PMC8728848
This is one part of a sample in which the strongest signals are shown more often than they occur.

How the values were obtained:
Experiment in all cases: glycan array binding signal (z-score within array); higher = stronger binding
Conditions in all cases: glycan notation: IUPAC condensed, linker removed
[1] = target: Fuc(a1-2)Gal(b1-3)GlcNAc(b1-3)[Gal(b1-4)GlcNAc(b1-6)]Gal(b1-4)Glc
Procedure, shortened: (§1)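 The binding signal is a Z-score computed within each array. Data were drawn from 3228 arrays in the Consortium for Functional Glycomics database, restricted to those with a known protein sequence. Scores were averaged over arrays of the same protein sequence at different concentrations or buffers, and over linkers, and negative values can be taken as non-binding.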

[2] = target: Fuc(a1-2)Gal(b1-4)GlcNAc
Procedure, shortened: as §1

[3] = target: Fuc(a1-2)Gal(b1-4)GlcNAc(b1-3)[Fuc(a1-3)[Gal(b1-4)]GlcNAc(b1-6)]Gal(b1-4)Glc
Procedure, shortened: as §1

[4] = target: Fuc(a1-2)Gal(b1-4)GlcNAc(b1-6)GalNAc
Procedure, shortened: as §1

[5] = target: Fuc(a1-2)Gal6S(b1-3)GlcNAc
Procedure, shortened: as §1

[6] = target: Fuc(a1-2)[Gal(a1-3)]Gal(b1-3)GlcNAc(b1-2)Man(a1-3)[Fuc(a1-2)[Gal(a1-3)]Gal(b1-3)GlcNAc(b1-2)Man(a1-6)]Man(b1-4)GlcNAc(b1-4)GlcNAc
Procedure, shortened: as §1

[7] = target: Fuc(a1-2)[Gal(a1-3)]Gal(b1-3)GlcNAc(b1-6)GalNAc
Procedure, shortened: as §1

[8] = target: Fuc(a1-2)[Gal(a1-4)]Gal(b1-4)GlcNAc
Procedure, shortened: as §1

[9] = target: Fuc(a1-2)[GalNAc(a1-3)]Gal(b1-3)GlcNAc(b1-6)GalNAc
Procedure, shortened: as §1

[10] = target: Fuc(a1-2)[GalNAc(a1-3)]Gal(b1-4)GlcNAc(b1-2)Man(a1-3)[Fuc(a1-2)[GalNAc(a1-3)]Gal(b1-4)GlcNAc(b1-2)Man(a1-6)]Man(b1-4)GlcNAc(b1-4)[Fuc(a1-6)]GlcNAc
Procedure, shortened: as §1

[11] = target: Fuc(a1-2)[GalNAc(a1-3)]Gal(b1-4)GlcNAc(b1-6)GalNAc
Procedure, shortened: as §1

[12] = target: Fuc(a1-2)[GalNAc(a1-4)]Gal(b1-4)GlcNAc
Procedure, shortened: as §1

[13] = target: Fuc(a1-3)[Gal(b1-4)]GlcNAc(b1-2)Man(a1-3)[Fuc(a1-3)[Gal(b1-4)]GlcNAc(b1-2)Man(a1-6)]Man(b1-4)GlcNAc(b1-4)[Fuc(a1-6)]GlcNAc
Procedure, shortened: as §1

[14] = target: Fuc(a1-3)[Gal(b1-4)]GlcNAc(b1-3)Gal(b1-4)[Fuc(a1-3)]GlcNAc(b1-3)Gal(b1-4)[Fuc(a1-3)]GlcNAc
Procedure, shortened: as §1

[15] = target: Fuc(a1-3)[Gal3S(b1-4)]GlcNAc6S
Procedure, shortened: as §1

[16] = target: Gal(b1-3)[Fuc(a1-4)]GlcNAc(b1-3)Gal(b1-3)[Fuc(a1-4)]GlcNAc
Procedure, shortened: as §1

[17] = target: Gal(b1-3)[Fuc(a1-4)]GlcNAc(b1-6)GalNAc
Procedure, shortened: as §1

[18] = target: Gal(b1-4)Glc
Procedure, shortened: as §1

[19] = target: Gal(b1-4)GlcNAc(b1-2)Man(a1-3)[Man(a1-6)]Man(b1-4)GlcNAc(b1-4)GlcNAc
Procedure, shortened: as §1

[20] = target: GalNAc(b1-3)Gal(a1-4)Gal(b1-4)GlcNAc(b1-3)Gal(b1-4)Glc
Procedure, shortened: as §1

[21] = target: GalNAc(b1-3)GalNAc
Procedure, shortened: as §1

[22] = target: GlcA3S(b1-3)Gal(b1-4)GlcNAc(b1-2)Man
Procedure, shortened: as §1

[23] = target: GlcNAc(b1-3)Gal(b1-4)GlcNAc(b1-3)Gal(b1-4)GlcNAc(b1-3)Gal(b1-4)GlcNAc(b1-2)Man(a1-3)[GlcNAc(b1-3)Gal(b1-4)GlcNAc(b1-3)Gal(b1-4)GlcNAc(b1-3)Gal(b1-4)GlcNAc(b1-2)Man(a1-6)]Man(b1-4)GlcNAc(b1-4)GlcNAc
Procedure, shortened: as §1

[24] = target: GlcNAc(b1-3)Gal(b1-4)GlcNAc(b1-3)Gal(b1-4)GlcNAc(b1-3)Gal(b1-4)GlcNAc(b1-3)Gal(b1-4)GlcNAc(b1-2)[GlcNAc(b1-3)Gal(b1-4)GlcNAc(b1-3)Gal(b1-4)GlcNAc(b1-3)Gal(b1-4)GlcNAc(b1-3)Gal(b1-4)GlcNAc(b1-6)]Man(a1-6)[GlcNAc(b1-3)Gal(b1-4)GlcNAc(b1-3)Gal(b1-4)GlcNAc(b1-3)Gal(b1-4)GlcNAc(b1-3)Gal(b1-4)GlcNAc(b1-2)Man(a1-3)]Man(b1-4)GlcNAc(b1-4)[Fuc(a1-6)]GlcNAc
Procedure, shortened: as §1

[25] = target: Neu5Ac(a2-3)Gal(b1-3)GlcNAc(b1-2)Man(a1-3)[GlcNAc(b1-4)][Neu5Ac(a2-3)Gal(b1-3)GlcNAc(b1-2)Man(a1-6)]Man(b1-4)GlcNAc(b1-4)GlcNAc
Procedure, shortened: as §1

[26] = target: Neu5Ac(a2-3)Gal(b1-3)GlcNAc(b1-2)[Neu5Ac(a2-3)Gal(b1-3)GlcNAc(b1-4)]Man(a1-6)[Neu5Ac(a2-3)Gal(b1-3)GlcNAc(b1-2)Man(a1-3)]Man(b1-4)GlcNAc(b1-4)GlcNAc
Procedure, shortened: as §1

[27] = target: Neu5Ac(a2-3)Gal(b1-3)[Fuc(a1-4)]GlcNAc
Procedure, shortened: as §1

[28] = target: Neu5Ac(a2-3)Gal(b1-3)]Neu5Ac(a2-3)Gal(b1-4)]GlcNAc
Procedure, shortened: as §1

[29] = target: Neu5Ac(a2-3)Gal(b1-4)GlcNAc
Procedure, shortened: as §1

[30] = target: Neu5Ac(a2-3)Gal(b1-4)GlcNAc(b1-2)Man(a1-3)[Neu5Ac(a2-3)Gal(b1-4)GlcNAc(b1-2)Man(a1-6)]Man(b1-4)GlcNAc(b1-4)[Fuc(a1-6)]GlcNAc
Procedure, shortened: as §1

B1: diCBM40 CPF071 (Clostridium perfringens) (protein)
chain: MAHHHHHHVGTGSNDDDDKSPDPMLSSLGEYKDINLESSNASNITYDLEKYKNLDEGTIVVRFNSKDSKIQSLLGISNSKTKNGYFNFYVTNSRVGFELRNQKNEGNTQNGTENLVHMYKDVALNDGDNTVALKIEKNKGYKLFLNGKMIKEVKDTNTKFLNNIENLDSAFIGKTNRYGQSNEYNFKGNIGFMNIYNEPLGDDYLLSKTGETKALNGSELGSGSGLSSLGEYKDINLESSNASNITYDLEKYKNLDEGTIVVRFNSKDSKIQSLLGISNSKTKNGYFNFYVTNSRVGFELRNQKNEGNTQNGTENLVHMYKDVALNDGDNTVALKIEKNKGYKLFLNGKMIKEVKDTNTKFLNNIENLDSAFIGKTNRYGQSNEYNFKGNIGFMNIYNEPLGDDYLLSKTGETK
[1]
  glycan array binding signal (z-score): -0.277
[2]
  glycan array binding signal (z-score): -0.304
[3]
  glycan array binding signal (z-score): -0.238
[4]
  glycan array binding signal (z-score): -0.304
[5]
  glycan array binding signal (z-score): -0.33
[6]
  glycan array binding signal (z-score): -0.342
[7]
  glycan array binding signal (z-score): -0.307
[8]
  glycan array binding signal (z-score): -0.342
[9]
  glycan array binding signal (z-score): -0.287
[10]
  glycan array binding signal (z-score): -0.324
[11]
  glycan array binding signal (z-score): -0.321
[12]
  glycan array binding signal (z-score): -0.255
[13]
  glycan array binding signal (z-score): -0.084
[14]
  glycan array binding signal (z-score): -0.183
[15]
  glycan array binding signal (z-score): -0.332
[16]
  glycan array binding signal (z-score): -0.31
[17]
  glycan array binding signal (z-score): -0.151
[18]
  glycan array binding signal (z-score): -0.329
[19]
  glycan array binding signal (z-score): -0.257
[20]
  glycan array binding signal (z-score): -0.306
[21]
  glycan array binding signal (z-score): -0.314
[22]
  glycan array binding signal (z-score): -0.33
[23]
  glycan array binding signal (z-score): 0.045
[24]
  glycan array binding signal (z-score): -0.23
[25]
  glycan array binding signal (z-score): -0.21
[26]
  glycan array binding signal (z-score): 5.89
[27]
  glycan array binding signal (z-score): 4.37
[28]
  glycan array binding signal (z-score): 8.45
[29]
  glycan array binding signal (z-score): 4.46
[30]
  glycan array binding signal (z-score): 5.75
